The values that follow come from PubChem BioAssay AID1259422 (The Scripps Research Institute Molecular Screening Center, 2018).

Hit rate of the full screen: of about 640,000 compounds, about 9,300 (1.5%) were called active. The sample holds actives, similar compounds and a random draw of the others, so the mix is not that of the screen. Rule as the data show it: active = inhibition above about 32%; inactive = the rest.

As a reminder, the inhibition is the change of the read-out against control, counted positive when it falls.

A short description of the experiment: TEAD-YAP interaction inhibition, primary screen, TEAD-YAP interaction inhibitor project, luminescence, HEK-TIYL cells (AID 1259422).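 Also: 0% = median of test compound wells and 100% = reference inhibitor wells.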 As to conditions: TEAD-Gal4/YAP UAS-luciferase luminescence, at 9.12 µM, active compounds read high.
In the case of `CC(=O)N1CCc2cc(S(=O)(=O)NC3CCCCC3)ccc21`, the inhibition is 10.8% (inactive). The result for `COC(CNc1cc(-c2cccc(C(F)(F)F)c2)nc(-c2ccncc2)n1)OC` reads 14.2% (inactive).

For `O=C(NC1CC1)C1CCN(C(=O)c2sccc2-n2cccc2)CC1`, the inhibition is 0.5% (inactive). The result for `CCOc1ccccc1C(=O)Nc1c(C(=O)Nc2ccccc2F)oc2cccnc12` reads 41.9% (active). For the molecule `Cc1c(C2=N/C(=C/c3cccc(Cl)c3Cl)C(=O)O2)cccc1[N+](=O)[O-]`, the inhibition is -5.1% (inactive). The same measure for `Cc1ccc2nc(-c3ccncc3)cc(C(=O)Nc3ccc4c(c3)OCCO4)c2c1`: 43.3% (active); for `S=C(S)NCCc1c[nH]c2ccccc12`: 10.8% (inactive); for `CCCCOc1ccc(-c2[nH]nc3c2C2(C(=O)Nc4ccc(C)c(Br)c42)C(C#N)=C(N)O3)cc1` (stereo not given): 3.07% (inactive). For the molecule `COc1ccc(-c2nc(Nc3cc(Oc4ccccc4)cc([N+](=O)[O-])c3)c3ccccc3n2)cc1OC`, the inhibition was -13.1% (inactive). Consider `Cc1nc2ccccn2c1C(=O)NCc1nc(-c2ccccc2)no1`, for which the inhibition is 36.5% (active).

In the case of `COc1ccc(C(=O)N=c2sc3cc4c(cc3n2C)OCCO4)cc1OC`, the inhibition was -1.41% (inactive). On to `O=C(Nc1cccc(O)c1)c1cncc(Br)c1`, for which the inhibition is -19.1% (inactive). For `Cc1cc(C)nc(NS(=O)(=O)c2ccc(NC(=O)/C=C/c3ccc(F)cc3)cc2)n1`, the inhibition was -8.5% (inactive). Consider `CCOC(=O)N1CCc2c(sc(NC(=O)CCSc3ccccc3)c2C#N)C1`, for which the inhibition was 44.1% (active).

For `Cn1ncc([N+](=O)[O-])c1C(=O)Nc1ccc2nc(NC(=O)C3CCCCC3)sc2c1`, the inhibition was 66.2% (active). The same measure for `COc1ccc(-n2cc(-c3ccccc3)c3c(NCCc4ccc(S(N)(=O)=O)cc4)ncnc32)cc1`: 9.44% (inactive); for `COc1cc(C(=O)Nc2ccc(C(=O)O)cc2)c2ccccc2n1`: -2.83% (inactive).

Take `c1ccc(CN2CCC(Nc3nc(-c4ccccc4)nc4c3ncn4C3CCCCC3)CC2)cc1`: the inhibition was 6.01% (inactive). The same measure for `COc1cccc(/C=N/NC(=O)c2cccc(NC(=O)c3ccc(F)cc3)c2)c1O`: 28.7% (inactive); for `NC(=O)Cn1c(=O)n(CCCCC(=O)NCc2ccccc2Cl)c(=O)c2ccccc21`: 2.5% (inactive); for `Cc1c(Cl)cccc1N1C(=O)c2ccc(Oc3ccc(Nc4ncnc5ccccc45)cc3)cc2C1=O`: 2.53% (inactive). For the molecule `O=[N+]([O-])c1ccc2cnn(-c3cccc(C(F)(F)F)c3)c2c1`, the inhibition is -0.71% (inactive). The result for `Cc1ncn(-c2ccc(Nc3nccc(-c4cc(C#N)cc(NC5CCN(C)CC5)c4)n3)cc2)n1` reads 16.9% (inactive); that for `Cc1ccccc1Nc1ncnc2nc[nH]c12`, -0.78% (inactive); that for `CC(=O)Nc1ccc(-c2nc(-c3ccccc3)c3cc(C)ccc3n2)cc1`, 7.4% (inactive). Consider `Fc1ccc(Nc2ncnc3ccc(I)cc23)cc1`, for which the inhibition was 25.1% (inactive). As to `CCOC(=O)c1cc(S(=O)(=O)NCc2ccc(Cl)cc2)cn1C`, the inhibition was 2.16% (inactive). In the case of `COc1ccc(NC(=O)c2ccco2)cc1NC(=O)c1ccc(-c2ccccc2[N+](=O)[O-])o1`, the inhibition was 34.4% (active).

As to `O=C(N/N=C/c1ccc([N+](=O)[O-])o1)c1ccc(Cl)cc1Cl`, the inhibition is 44.6% (active). For `CCCCn1c(CNC(=O)c2cccc(OC)c2)nnc1SCC(=O)Nc1sc2c(c1C(=O)OCC)CCCC2`, the inhibition was 1.81% (inactive).

As for `COc1ccc(N=C2SC(C(=O)Nc3ccc(C)cc3C)CC(=O)N2CCc2ccc(OC)c(OC)c2)cc1` (stereo not given), the inhibition is 9.84% (inactive). The same measure for `CCOC(=O)C1CCCCN1Cc1cc(Br)ccc1O` (stereo not given): 7.45% (inactive); for `Cc1cccc(Cc2cnc(NC(=O)COc3cccc(C)c3)s2)c1`: 5.87% (inactive).

Regarding `COc1ccc2cc(Br)ccc2c1CC(=O)N(C)C1CCN(C)CC1`, the inhibition was -3.7% (inactive). Regarding `Cc1cc(C(=O)N2CCOCC2)c2ccccc2n1`, the inhibition was 6.26% (inactive). The same measure for `Fc1ccc(Nc2nc(NCC3CCCO3)c3ccccc3n2)cc1` (stereo not given): 42.1% (active); for `COc1cccc(/C=N/NC(=O)c2cc(-c3cccs3)[nH]n2)c1O`: 68% (active); for `CC1CCc2sc(NC(=O)Cc3cccc4ccccc34)c(C#N)c2C1` (stereo not given): 2.89% (inactive). Consider `COc1ccccc1N1CCN(C(=O)CSc2nc3ccsc3c(=O)n2CCc2ccccc2)CC1`, for which the inhibition was 43.9% (active).

Turning to `Cc1cc(C)cc(Cn2c(NCc3ccncc3)cc(=O)n(C)c2=O)c1`, the inhibition was 33.7% (active). The same measure for `Cc1nc2ccccc2n1CC(O)COc1ccc(N)cc1` (stereo not given): 10.8% (inactive); for `CCOC(=O)C1=CN(Cc2ccc(F)cc2)C=C(C(=O)OCC)C1c1cccc(OCc2ccccc2)c1`: 10.8% (inactive); for `CCc1ccccc1N(CC(=O)Nc1cc(Cl)ccc1C)S(C)(=O)=O`: 1.56% (inactive).

`CN(C)c1ccc(-c2nc3ccc(C(=O)O)cc3s2)cc1`: the inhibition was 96.5% (active).

Turning to `Cc1ccc2oc(=O)c3cnn(CC(=O)N4CCN(c5ccccn5)CC4)c3c2c1`, the inhibition was 1.66% (inactive). The same measure for `COc1ccc(-c2nc(Nc3ccc(C)c(F)c3)c3ccccc3n2)cc1OC`: -0.35% (inactive); for `Cc1ncn(-c2ccc(Nc3nccc(N4CCc5[nH]ncc5C4)n3)cc2)n1`: 49.9% (active). In the case of `Cc1ccc2oc(=O)c3cnn(CC(=O)N4CCN(c5cccc(Cl)c5)CC4)c3c2c1`, the inhibition is 0.74% (inactive).

`COc1cc(C(=O)NC(=S)Nc2ccccc2O)cc(OC)c1OC`: the inhibition is 12% (inactive). The same measure for `C=C(Br)Cn1c(C(C)O)nc2ccccc21` (stereo not given): 1.71% (inactive). The result for `Fc1cc(-c2nc(Nc3ccc(CN4CCOCC4)cc3)ncc2F)cc(N2CCOCC2)c1` reads 74.6% (active); that for `Cc1nc2ccc(Cc3ccc4nc(C)oc(=O)c4c3)cc2c(=O)o1`, -1.07% (inactive); that for `c1ccc(Oc2ccc(Nc3nc(Nc4ccccn4)nc4c3ncn4-c3ccsc3)cc2)cc1`, 2.53% (inactive). For `C=Cc1ccc(Cn2c(C(=O)O)c(CNCc3ccccc3OC)c3ccccc32)cc1`, the inhibition is 14.2% (inactive). On to `O=[N+]([O-])c1ccccc1Oc1cccc2cccnc12`, for which the inhibition was -9.26% (inactive). The result for `COc1ccc(OC)c(C(=O)c2coc3ccc(OC)cc23)c1` reads 1.14% (inactive); that for `COc1ccc(C(=O)N/C(=C/c2ccc(Cl)cc2)C(N)=O)cc1`, -2.4% (inactive); that for `Cc1cccc(NC(=O)c2ccc(F)c(S(=O)(=O)N(C)C3CCCCC3)c2)c1`, -12.6% (inactive). The same measure for `Clc1ccc(Cn2ncc3c(NCc4cccnc4)ncnc32)cc1`: 19.8% (inactive); for `CC(=O)Nc1ccc(NC(=O)C(=O)NCc2ccc(F)cc2)cc1`: 0.35% (inactive); for `O=C(Nc1cc(F)cc(F)c1)c1cccs1`: -5.52% (inactive).

For the molecule `CCOc1ccc(CN2CCN(Cc3ccc(OC)c(OCC)c3)CC2)cc1`, the inhibition is -0.01% (inactive). The result for `COc1cccc(C(=O)NC(c2cccc([N+](=O)[O-])c2)c2cc(Cl)c3cccnc3c2O)c1` (stereo not given) reads 7.94% (inactive); that for `CN(C)c1ccc(C=NCC(O)CN=Cc2ccc(N(C)C)cc2)cc1` (stereo not given), 3.49% (inactive); that for `Cn1c(C2COc3ccccc3O2)nc2ccc(-c3cn[nH]c3)cc21` (stereo not given), -90.1% (inactive). On to `CCCCNC(=O)NNC(=O)CSc1nc2ccccc2s1`, for which the inhibition is 9.84% (inactive). Consider `CCOc1ccc(/C=N/NC(=O)c2cc(C(C)(C)C)[nH]n2)c(O)c1`, for which the inhibition was 59.8% (active). Consider `CNC(=O)c1cc(F)ccc1Nc1cc(Nc2ccc3[nH]ncc3c2)ncc1C(F)(F)F`, for which the inhibition was 27.2% (inactive). The same measure for `O=C(OC1CCS(=O)(=O)C1)c1ccccc1` (stereo not given): -9.29% (inactive); for `COc1cccc(-c2nn3c(=O)c4ccccc4nc3n2N)c1`: 34.2% (active). The same measure for `Cc1sc(NC(=O)c2ccc(S(=O)(=O)N(C)c3ccccc3)cc2)c(C#N)c1C`: 3.35% (inactive); for `COC(=O)C1=C(C)N(C)C(=O)/C1=C\c1cc(C)n(-c2ccc(Br)cc2)c1C`: -6.34% (inactive). In the case of `O=S(=O)(NCc1ccccc1)c1cccc(S(=O)(=O)NCc2ccccc2)c1`, the inhibition is 4.17% (inactive). The result for `CCOC(=O)CSC1=C(C#N)C(c2ccccc2)CC(=O)N1` (stereo not given) reads 53.9% (active). `CCOC(=O)N1CCN(S(=O)(=O)c2ccc(C(=O)Nc3nc(-c4ccccc4)c(C)s3)cc2)CC1`: the inhibition is -2.44% (inactive). Consider `COc1ccc([N+](=O)[O-])cc1C1=N/C(=C/c2ccc(C(C)C)cc2)C(=O)O1`, for which the inhibition is 1.78% (inactive). The same measure for `Nc1cc(Oc2ccc3ccccc3c2)c(Cl)cc1[N+](=O)[O-]`: 2.07% (inactive); for `Cc1ccc2c(c1)NC(=O)C(CC(=O)NCCN(C)C1CCCCC1)O2` (stereo not given): -13.3% (inactive).

On to `COC(=O)c1c(C)oc2ccc(NS(=O)(=O)c3cccc4cccnc34)cc12`, for which the inhibition was 28.9% (inactive). The same measure for `O=C(c1cc(COc2ccc3ncccc3c2)on1)N1C[C@@H]2CCC[C@H]1C2`: 32.6% (active); for `O=C(/C=C/c1cccs1)N1CC[C@@H]2[C@H](CCCN2C(=O)c2ccc3[nH]ccc3c2)C1`: -4% (inactive). The result for `Cc1ccc(C(=O)NCCNc2ccc([N+](=O)[O-])cc2)cc1` reads 1.76% (inactive). The result for `O=C(Nc1cccnc1Cl)c1cc2nc3c(c(C(F)(F)F)n2n1)CCc1ccccc1-3` reads 5.92% (inactive); that for `Cc1ccc(OCc2nn3c(Cn4cnc5ccccc54)nnc3s2)cc1`, 32.3% (active).

Take `Cc1nc(CC(=O)N2CCC(N3CCC(C(=O)N4CCOCC4)CC3)CC2)cs1`: the inhibition was -4.91% (inactive). The result for `COc1cc(NC(=O)c2sc3[nH]c(=O)c(C(=O)O)cc3c2N)c(OC)cc1Cl` reads -5.84% (inactive). Take `CC1(C)CC(=O)C(N=Nc2cc(C(N)=O)c(Cl)cc2Cl)=C(O)C1`: the inhibition is -1.09% (inactive). The same measure for `COc1cccc(-c2cnc3c(Nc4ccc(C(N)=O)cc4)nccn23)c1`: -21.2% (inactive); for `Cc1occc1C(=O)Nc1cccc(O)c1`: 37.5% (active).

As to `COc1cccc(-c2cnn3c(N4CCC(O)CC4)ccnc23)c1`, the inhibition was 21.5% (inactive). The result for `CCOc1ccc(NS(=O)(=O)c2ccc(Cl)cc2)cc1` reads 3.58% (inactive). As to `O=C(Cc1c(F)cccc1Cl)Nc1ccc(Cl)cn1`, the inhibition is -7.57% (inactive). The result for `CCNc1nc(Nc2cc(OC)c(OC)c(OC)c2)c2ncn(-c3ccsc3)c2n1` reads 48.6% (active); that for `CCC(C)c1ccccc1NC(=O)C(C)Cl` (stereo not given), -3.45% (inactive); that for `COc1cccc(Nc2nc(-c3cc4cccc(OC)c4oc3=O)cs2)c1`, -12.4% (inactive).
